Experimental data published in PubChem BioAssay (Tox21).
Where “and” joins values, the source holds several entries; their conditions need not be identical. Equal values may be shown once. Records with an inconclusive call do not appear. Where a call stands in place of a potency, no number is given. Some compounds were tested as several samples or in several runs, with calls that do not always agree. Calls of active or inactive are those of the source. Unless noted, calls come from the whole dose curve; as a rule, active = well fitted curve in the direction sought with a large enough effect in the repeat runs; inconclusive = weak or mixed curves; inactive = no such curve, though single readings can be large; an effect the other way counts as inactive or inconclusive.

What was measured:
[1] = qHTS assay to identify small molecule agonists of the estrogen receptor alpha (ER-alpha) signaling pathway in the presence of an antagonist - cell viability counter screen (AID 1259386);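 note: series mostly up to about 92 µM; cells exposed to compounds for 22 h at 37 °C before the viability read; nearly all actives have a fitted effect of over 30% in size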
Procedure, shortened: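 Cells are starved of estrogens for 5 days in charcoal-stripped serum, seeded for 24hr and co-treated with ICI-182,780 (10.0nM final) and test compounds. After 22hr at 37C, viability is read as CellTiter-Fluor fluorescence.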

[2] = molecular target: Progesterone receptor (Homo sapiens) (UniProt P06401); experiment: qHTS assay to identify small molecule agonists of the progesterone receptor (PR) signaling pathway (AID 1346784; calls by dose curve; note: nearly all actives have a fitted effect of over 30% in size)
Procedure, shortened: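 PR-UAS-bla HEK 293T cells carrying a UAS-driven beta-lactamase reporter were seeded in medium with 2% charcoal-stripped FBS, preincubated 6 hr at 37C, then exposed to compounds in DMSO for 16 hr; agonism was read by LiveBLAzer B/G FRET fluorescence.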

[3] = qHTS assay to identify small molecule antagonists of the progesterone receptor (PR) signaling pathway - cell viability counter screen (AID 1346798); note: nearly all actives have a fitted effect of over 50% in size; note: potency is the fitted concentration of half-maximal effect
Procedure, shortened: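 PR-UAS-bla HEK293T cells in medium with 2% charcoal-stripped FBS were treated with compounds plus R5020 for 16 hr at 37C. Cell viability was then read by CellTiter-Glo luminescence after 30 min at room temperature in the same wells.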

[4] = qHTS assay to identify small molecule agonists of the progesterone receptor (PR) signaling pathway - cell viability counter screen (AID 1346799; calls by dose curve; note: nearly all actives have a fitted effect of over 45% in size)
Procedure, shortened: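 PR-UAS-bla HEK293T cells, 3,000 per well in medium with 2% charcoal-stripped FBS, were preincubated 6 hr at 37C, then exposed to compounds for 16 hr; viability was read as CellTiter-Glo luminescence after 30 min at room temperature.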

[5] = qHTS assay to identify small molecule antagonists of the TGF-beta/Smad signaling pathway - cell viability counter screen (AID 1346824); note: nearly all actives have a fitted effect of over 50% in size
Procedure, shortened: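 SBE-bla HEK 293T cells, incubated overnight, then compound plus 0.25 ng/mL TGF-beta1 (stock added) for 5 hr at 37 C. Viability was read in the same wells by CellTiter-Glo luminescence after 30 min at room temperature.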

[6] = qHTS assay to identify small molecule agonists of the TGF-beta/Smad signaling pathway - cell viability counter screen (AID 1346829); note: top concentration of the series differs between compounds; nearly all actives have a fitted effect of over 45% in size
Procedure, shortened: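 SBE-bla HEK 293T cells plated overnight, compound exposure 5 hr at 37 C. Viability read in the same wells by CellTiter-Glo luminescence after 30 min at room temperature, following the beta-lactamase read.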

[7] = qHTS assay to identify small molecule agonists of the TGF-beta/Smad signaling pathway (AID 1346859; active = well fitted activation curve with a large enough effect in the signal ratio in the repeat runs, not every such curve was filed as active; the % refers to the signal ratio; note: series mostly up to about 77 µM)
Procedure, shortened: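 HEK 293T cells stably carrying a beta-lactamase reporter driven by the Smad binding element were seeded overnight, exposed to DMSO-dissolved compounds for 5 hr at 37 C, 5% CO2, then loaded with FRET substrate for 2 hr at room temperature.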

[8] = molecular target: Thyrotropin-releasing hormone receptor (Homo sapiens) (UniProt P34981); experiment: qHTS assay to identify small molecule antagonists of the thyrotropin-releasing hormone receptor (TRHR) signaling pathway (AID 1346877; active = well fitted inhibition curve with a large enough effect in the repeat runs, not every such curve was filed as active; note: series mostly up to about 51 µM)
Procedure, shortened: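 Cells (TRHR-HEK293) are plated and kept 18 h at 37 °C/5% CO2. A calcium-sensitive dye is added for 2 h, compound follows for 5 min at room temperature, and TRH is then given at 1 nM final.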

[9] = molecular target: Thyrotropin-releasing hormone receptor (Homo sapiens) (UniProt P34981); experiment: qHTS assay to identify small molecule agonists of the thyrotropin-releasing hormone receptor (TRHR) signaling pathway (AID 1346891; calls by dose curve; note: series mostly up to about 58 µM)
Procedure, shortened: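 TRHR-expressing HEK293 cells were plated 18 h at 37 °C/5% CO2, loaded with calcium dye 2 h at 37 °C, then given compound in DMSO; fluorescence was read kinetically for 3 min at 1 s intervals.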

[10] = Human pregnane X receptor (PXR) small molecule agonists, qHTS cell viability counter screen (AID 1346977); note: nearly all actives have a fitted effect of over 50% in size; note: potency is the fitted concentration of half-maximal effect
Procedure, shortened: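 PXR-Luc HepG2 cells in medium with 5% charcoal-stripped FBS were pre-incubated 5hr, then exposed to compounds for 24hr at 37C. Viability was read in the same wells by CellTiter-Fluor fluorescence, reagent added after 23hr with a 1hr incubation.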

[11] = Caspase-3/7 induction in CHO-K1 cells by small molecules, qHTS cell viability counter screen (AID 1346979); note: nearly all actives have a fitted effect of over 35% in size; note: potency is the fitted concentration of half-maximal effect
Procedure, shortened: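 Wild-type CHO-K1 cells were seeded at 1,500 per well, rested 5hr at 37 C, then exposed to compounds in DMSO. After 16hr, CellTiter-Fluor reagent was added and fluorescence read 1hr later as the viability measure.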

[12] = Caspase-3/7 induction in CHO-K1 cells by small molecules, qHTS assay (AID 1346980); note: nearly all actives have a fitted effect of over 15% in size; note: potency is the fitted concentration of half-maximal effect
Procedure, shortened: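 Wild-type CHO-K1 cells exposed to compounds for 17hr at 37 C, 5% CO2. Caspase-3/7 activity then measured by Caspase-Glo 3/7 luminescence after 30min at room temperature.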

[13] = Caspase-3/7 induction in HepG2 cells by small molecules, qHTS cell viability counter screen (AID 1346981); note: nearly all actives have a fitted effect of over 30% in size; note: potency is the fitted concentration of half-maximal effect
Procedure, shortened: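 Steps: seed 2,000 HepG2 cells per well; incubate 5 hr at 37 C; pin-add compounds in DMSO; incubate 16 hr; add CellTiter-Fluor; after 1 hr at 37 C and 5% CO2, read fluorescence.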

[14] = molecular target: Nuclear receptor subfamily 1 group I member 2 (Homo sapiens) (UniProt O75469); experiment: Human pregnane X receptor (PXR) small molecule agonists, qHTS assay (AID 1346982); note: nearly all actives have a fitted effect of over 35% in size; note: potency is the fitted concentration of half-maximal effect
Procedure, shortened: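 Agonist mode qHTS: PXR-Luc HepG2 cells plated 5 hr before DMSO-dissolved compounds were pinned in, cultured 24 hr at 37 C, 5% CO2; ONE-Glo luminescence readout.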

[15] = molecular target: Nuclear receptor subfamily 1 group I member 2 (Rattus norvegicus) (UniProt Q9R1A7); experiment: Rat pregnane X receptor (rPXR) activation by small molecules, qHTS assay (AID 1346983); conditions: rPXR luciferase reporter cells, One-Glo luminescence, 24 h; max activation: stronger effect = higher value; note: nearly all actives have a fitted effect of over 20% in size
Procedure, shortened: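 Cell-based rPXR activation assay: rPXR cells, 2,000 per well, rested 5hr at 37 C, then exposed to compounds in DMSO for 24 hr at 37 C. Luciferase activity read by One-Glo luminescence after 30 min at room temperature.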

[16] = molecular target: Nuclear receptor subfamily 1 group I member 2 (Homo sapiens) (UniProt O75469); experiment: CYP3A4 induction through human pregnane X receptor (PXR) by small molecules, qHTS assay (AID 1346984); note: nearly all actives have a fitted effect of over 40% in size
Procedure, shortened: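 Steps: seed DPX-2 cells, 5 hr at 37C; pin-transfer compounds; 24 hr at 37C; add Luciferin-IPA (3uM final), 3 hr at 37C; add One-Glo, 30 min RT; read luminescence.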

[17] = molecular target: Nuclear receptor subfamily 1 group I member 2 (Homo sapiens) (UniProt O75469); experiment: Human pregnane X receptor (PXR) activation by small molecules, qHTS assay (AID 1346985); note: nearly all actives have a fitted effect of over 40% in size
Procedure, shortened: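 DPX-2 cells (HepG2 co-transfected with a PXR response element and a CYP3A4-promoter luciferase construct) were seeded at 2,000 per well, rested 5 hr at 37C, then exposed to DMSO-dissolved compounds for 24 hr. Activation was read as luciferase luminescence.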

[18] = Caspase-3/7 induction in HepG2 cells by small molecules, qHTS assay (AID 1346978); note: nearly all actives have a fitted effect of over 15% in size
Procedure, shortened: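 Wild-type HepG2 cells, 2,000/well, settled 5 hr at 37 C and 5% CO2, then compound-treated for 17 hr; caspase-3/7 activity read by luminescent Caspase-Glo 3/7 after 30 min at room temperature.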

[19] = molecular target: Cytochrome P450 2D6 (Homo sapiens) (UniProt P10635); experiment: Cytochrome P450 Family 2 Subfamily D Member 6 (CYP2D6) small molecule antagonists: luciferase reporter qHTS assay (AID 1671196); note: nearly all actives have a fitted effect of over 50% in size; note: potency is the fitted concentration of half-maximal effect
Procedure, shortened: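 P450-Glo format: CYP2D6 converts a proluciferin substrate to luciferin in an NADPH-driven reaction lasting 1 h at room temperature. Light output, proportional to CYP2D6 activity, reflects interference by test chemicals.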

[20] = molecular target: Progesterone receptor (Homo sapiens) (UniProt P06401); experiment: qHTS assay to identify small molecule antagonists of the progesterone receptor (PR) signaling pathway (AID 1346795; active = well fitted inhibition curve with a large enough effect in the signal ratio in the repeat runs, not every such curve was filed as active; the % refers to the signal ratio; note: potency is the fitted concentration of half-maximal effect)
Procedure, shortened: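 PR-UAS-bla HEK293T cells carrying a UAS-driven beta-lactamase reporter were plated in medium with 2% charcoal-stripped FBS and rested 6 hr at 37C. Compounds were added with 1 nM R5020 (final) for 16 hr, then FRET substrate loaded 2 hr at room temperature.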

Nuclear receptor subfamily 1 group I member 2 (Homo sapiens), sequence (O75469 whole entry, looked up): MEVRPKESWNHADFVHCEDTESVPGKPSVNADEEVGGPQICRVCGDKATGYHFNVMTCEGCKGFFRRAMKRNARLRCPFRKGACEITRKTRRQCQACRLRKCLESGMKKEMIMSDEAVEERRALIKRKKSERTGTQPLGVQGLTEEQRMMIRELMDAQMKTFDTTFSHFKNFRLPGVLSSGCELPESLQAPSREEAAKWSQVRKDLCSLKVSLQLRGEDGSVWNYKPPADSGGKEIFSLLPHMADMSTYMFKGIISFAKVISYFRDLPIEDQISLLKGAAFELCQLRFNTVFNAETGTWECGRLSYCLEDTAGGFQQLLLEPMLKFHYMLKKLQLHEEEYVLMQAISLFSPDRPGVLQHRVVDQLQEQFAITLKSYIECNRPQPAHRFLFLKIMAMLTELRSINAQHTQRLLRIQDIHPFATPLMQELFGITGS
Progesterone receptor (Homo sapiens), sequence (P06401 whole entry, looked up): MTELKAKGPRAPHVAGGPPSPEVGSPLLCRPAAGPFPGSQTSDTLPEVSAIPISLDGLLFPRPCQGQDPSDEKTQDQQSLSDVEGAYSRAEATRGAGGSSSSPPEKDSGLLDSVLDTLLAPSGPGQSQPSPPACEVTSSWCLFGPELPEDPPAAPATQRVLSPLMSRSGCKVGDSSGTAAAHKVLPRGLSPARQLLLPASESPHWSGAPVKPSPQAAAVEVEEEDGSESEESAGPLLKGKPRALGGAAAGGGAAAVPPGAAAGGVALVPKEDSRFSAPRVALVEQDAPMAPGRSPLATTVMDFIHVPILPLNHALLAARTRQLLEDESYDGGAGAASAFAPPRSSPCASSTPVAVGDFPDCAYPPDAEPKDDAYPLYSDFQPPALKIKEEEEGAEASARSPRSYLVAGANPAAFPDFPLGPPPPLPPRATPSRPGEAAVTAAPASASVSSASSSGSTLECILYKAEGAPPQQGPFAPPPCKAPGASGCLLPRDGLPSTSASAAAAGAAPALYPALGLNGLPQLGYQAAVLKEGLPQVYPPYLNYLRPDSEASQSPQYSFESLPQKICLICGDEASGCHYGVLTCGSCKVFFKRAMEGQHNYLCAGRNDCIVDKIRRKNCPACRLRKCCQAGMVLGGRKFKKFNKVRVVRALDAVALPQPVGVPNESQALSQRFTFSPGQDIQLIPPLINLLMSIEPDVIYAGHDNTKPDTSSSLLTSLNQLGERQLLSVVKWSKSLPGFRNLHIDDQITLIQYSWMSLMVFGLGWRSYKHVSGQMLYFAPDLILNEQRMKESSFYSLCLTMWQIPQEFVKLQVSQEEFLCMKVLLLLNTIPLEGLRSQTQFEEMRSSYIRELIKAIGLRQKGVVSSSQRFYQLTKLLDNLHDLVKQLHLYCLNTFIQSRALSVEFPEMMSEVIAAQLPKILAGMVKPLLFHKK
Cytochrome P450 2D6 (Homo sapiens), sequence (P10635 whole entry, looked up): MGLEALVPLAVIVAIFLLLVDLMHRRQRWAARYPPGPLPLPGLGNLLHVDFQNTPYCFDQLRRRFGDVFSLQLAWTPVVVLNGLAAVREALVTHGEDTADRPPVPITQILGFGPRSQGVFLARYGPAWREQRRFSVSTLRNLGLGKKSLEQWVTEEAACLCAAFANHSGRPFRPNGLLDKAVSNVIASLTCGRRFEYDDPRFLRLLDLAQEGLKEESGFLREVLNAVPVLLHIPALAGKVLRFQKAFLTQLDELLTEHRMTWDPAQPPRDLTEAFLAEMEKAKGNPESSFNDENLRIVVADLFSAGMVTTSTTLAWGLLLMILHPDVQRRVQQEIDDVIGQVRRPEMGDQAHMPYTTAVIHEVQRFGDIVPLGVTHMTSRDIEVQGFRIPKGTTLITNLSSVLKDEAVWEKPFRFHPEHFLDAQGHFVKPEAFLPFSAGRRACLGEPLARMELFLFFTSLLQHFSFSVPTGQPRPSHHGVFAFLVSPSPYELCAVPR
Nuclear receptor subfamily 1 group I member 2 (Rattus norvegicus), sequence (Q9R1A7 whole entry, looked up): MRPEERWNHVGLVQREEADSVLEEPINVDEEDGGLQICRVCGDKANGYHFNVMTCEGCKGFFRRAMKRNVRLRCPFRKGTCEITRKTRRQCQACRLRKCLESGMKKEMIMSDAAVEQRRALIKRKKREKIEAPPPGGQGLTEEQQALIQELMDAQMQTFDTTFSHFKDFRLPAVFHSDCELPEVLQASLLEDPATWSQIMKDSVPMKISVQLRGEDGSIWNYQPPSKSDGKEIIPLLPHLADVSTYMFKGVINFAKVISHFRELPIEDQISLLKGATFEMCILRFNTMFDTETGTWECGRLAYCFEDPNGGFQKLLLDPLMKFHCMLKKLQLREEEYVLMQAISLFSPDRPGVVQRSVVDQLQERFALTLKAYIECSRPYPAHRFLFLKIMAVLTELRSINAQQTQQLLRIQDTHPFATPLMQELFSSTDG
Thyrotropin-releasing hormone receptor (Homo sapiens), sequence (P34981 whole entry, looked up): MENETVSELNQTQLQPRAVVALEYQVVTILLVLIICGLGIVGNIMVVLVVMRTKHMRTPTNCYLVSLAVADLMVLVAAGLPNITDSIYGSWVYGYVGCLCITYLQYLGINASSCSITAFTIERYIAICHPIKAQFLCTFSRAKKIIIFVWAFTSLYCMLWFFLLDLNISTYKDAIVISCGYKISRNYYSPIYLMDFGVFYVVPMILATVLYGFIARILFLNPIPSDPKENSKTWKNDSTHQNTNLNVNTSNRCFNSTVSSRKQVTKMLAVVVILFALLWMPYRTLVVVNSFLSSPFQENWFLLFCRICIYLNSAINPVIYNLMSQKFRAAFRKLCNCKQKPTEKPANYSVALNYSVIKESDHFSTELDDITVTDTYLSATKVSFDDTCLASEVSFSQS

Row | Compound | Potency [1] | Potency [2] | Potency [3] | Potency [4] | Potency [5] | Potency [6] | outcome [7] | Potency [8] | Potency [9] | Potency [10] | Potency [11] | Potency [12] | Potency [13] | Potency [14] | max activation [15] | Potency [16] | Potency [17] | Potency [18] | Potency [19] | Potency [20]
1 | O=Cc1ccccc1C=O | inactive | inactive | inactive | inactive | inactive | inactive | inactive | inactive | inactive | 48.6 µM (active) and inactive | 15.4 µM (active) and inactive | 21.7 µM (active) and inactive | 30.6 µM (active) and inactive | 19.3 µM (active) and inactive | 5.06% (inactive) | inactive | inactive |  |  | 
2 | COCCOCCOCCO | inactive | inactive | inactive | inactive | inactive | inactive | inactive | inactive |  | inactive | inactive | inactive | inactive | inactive |  |  |  | inactive | inactive | 
3 | CC1(C)C(C=C(Cl)Cl)C1C(=O)OCc1cccc(Oc2ccccc2)c1 (configuration not stated) | inactive | inactive | inactive | inactive | inactive | inactive | inactive | inactive |  | inactive | inactive | inactive | inactive | 24.2 µM (active) | 4.94% (inactive) | inactive | inactive | inactive |  | 
4 | Cc1ccc(C(C)(C)C)cc1 | inactive | inactive | inactive |  | inactive | inactive | inactive |  |  | inactive | inactive | inactive | inactive | inactive |  |  |  | inactive | inactive | inactive
5 | C=CCOC(=O)C(=C)C | inactive | inactive | inactive | inactive | inactive | inactive | inactive | inactive | inactive | inactive | inactive | inactive | inactive | inactive |  |  |  |  |  | 
6 | CCO[Si](CCCNC(N)=O)(OCC)OCC | inactive | inactive | inactive |  | inactive | inactive | inactive |  |  | inactive | inactive | inactive | inactive | inactive |  |  |  |  | inactive | inactive
7 | CCCCCCOCCOCCO | inactive | inactive | inactive | inactive | inactive | inactive | inactive |  |  |  | inactive | inactive |  |  |  |  |  |  |  | 
8 | Cc1ccc(N)c([N+](=O)[O-])c1 | inactive | inactive | inactive | inactive | inactive | inactive | inactive | inactive |  |  | inactive | inactive |  | inactive |  |  |  | inactive |  | 
9 | CN(C)CCCN1c2ccccc2Sc2ccc(Cl)cc21 | inactive | inactive | 27.3 µM (active) and 29.8 µM (active) |  | inactive | inactive | inactive |  | inactive |  | 54.5 µM (active) and 29.8 µM (active) |  | 61.1 µM (active) and 29.8 µM (active) |  |  |  |  |  |  | 43.3 µM (active) and 21.1 µM (active)
10 | C[C@]12C=CC(=O)C=C1CC[C@H]1[C@@H]3C[C@@H](O)[C@](O)(C(=O)CO)[C@@]3(C)C[C@H](O)[C@@]12F | inactive | inactive | inactive | inactive | inactive | inactive | inactive |  |  |  | inactive | inactive | inactive | inactive | -5.29% (inactive) | inactive | inactive | inactive | inactive | 
11 | c1ccc2cc3ccccc3cc2c1 | inactive | inactive | inactive |  | inactive | inactive | inactive |  |  | inactive | inactive | inactive | inactive | 35.5 µM (active) and 21.7 µM (active) |  |  |  | inactive |  | inactive
12 | NCCOCCO | inactive | inactive | inactive | inactive | inactive | inactive | inactive |  | inactive | inactive | inactive | inactive | inactive | inactive |  |  |  |  |  | 
13 | Brc1nc2ccccc2s1 | inactive | inactive | inactive |  | inactive | inactive | inactive |  |  | inactive | inactive | inactive |  | 60.9 µM (active) |  |  |  | inactive |  | inactive
14 | CC(C)[C@@H]1CC[C@@H](C)CC1=O | inactive | inactive | inactive |  | inactive | inactive | inactive |  |  | inactive | inactive | inactive |  | inactive | -3.74% (inactive) | inactive | inactive | inactive |  | inactive
15 | c1ccc2c(c1)[nH]c1ccccc12 | inactive | inactive | inactive |  | inactive | inactive | inactive |  | inactive | inactive | inactive | inactive |  | 47.7 µM (active) and 61.1 µM (active) |  |  |  |  | 39.2 µM (active) and inactive | 26.8 µM (active)
16 | O=C(O)CCCC(=O)O | inactive | inactive | inactive |  | inactive | inactive | inactive |  | inactive | inactive | inactive | inactive |  | inactive |  |  |  | inactive | 22 µM (active) and inactive | inactive
